# Compound activity as filed in PubChem.
# Hits are enriched below; roughly 5% of the tested compounds scored in any of these assays.
# VACV mCherry inh: vaccinia inhibition (mCherry reporter); Vaccinia virus mCherry reporter infection, fluorescence; Potency, µM (series often up to 36.5 µM), inactives show at the top dose activity change, negative = inhibition, hits mostly inhibitors; 0.63% of 310,000 active; calls by dose curve; tested in A549 cells; note: potency is the fitted concentration of half-maximal effect; nearly all actives have a fitted effect of over 35% in size
# LmPK inhibitor: LmPK (Leishmania mexicana) enzyme inhibition. Q27686. purified LmPK, Kinase-Glo ATP luminescence, 1 h. Potency, µM (series often up to 57.5 µM), without a hit: at the top dose activity change, negative = inhibition, most hits filed as inhibitors. 0.37% of 290,000 active; note: potency is the fitted concentration of half-maximal effect
# Target sequence (Q27686 whole entry, looked up): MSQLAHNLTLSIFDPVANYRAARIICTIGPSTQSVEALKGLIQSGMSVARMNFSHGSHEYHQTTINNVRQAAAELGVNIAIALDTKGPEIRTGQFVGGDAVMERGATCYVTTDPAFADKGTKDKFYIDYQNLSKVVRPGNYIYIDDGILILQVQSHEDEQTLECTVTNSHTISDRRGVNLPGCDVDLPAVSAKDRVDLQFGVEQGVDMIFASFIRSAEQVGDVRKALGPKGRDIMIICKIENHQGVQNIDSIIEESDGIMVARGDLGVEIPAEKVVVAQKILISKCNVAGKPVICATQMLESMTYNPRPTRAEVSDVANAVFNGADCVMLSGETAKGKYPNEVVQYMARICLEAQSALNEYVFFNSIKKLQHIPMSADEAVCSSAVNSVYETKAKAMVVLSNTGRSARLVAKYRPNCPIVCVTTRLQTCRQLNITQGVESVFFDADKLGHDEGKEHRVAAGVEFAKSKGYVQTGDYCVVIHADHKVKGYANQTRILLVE
#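 In 50 mM imidazole pH 7.2 with 7 mM MgCl2, LmPK (0.1 nM) turned over PEP (0.5 mM) and ADP (0.1 mM) for 1 h at room temperature. Luciferase read-out of ATP.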
# HCMV inh: human cytomegalovirus inhibition. 4.5% of 410,000 active. HFF cells, HCMV-luciferase reporter, 72 h; stronger effect = lower value. activity change, negative = inhibition, % at 57.5 µM. AID 1259415; in the data active = activity change below about -60%; inconclusive = no clear call, values can overlap the other calls; inactive = above about -39%
#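 Cell-based, HFFs, 1000 cells/well, 16 h 37C; cpds in DMSO + HCMV-luc, MOI 1 PFU/cell; 72 h 37C; OneGlo luminescence after 5 min RT; norm. to buffer vs Salinomycin 10uM.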
# VACV Venus inh: vaccinia inhibition (Venus reporter). Potency, µM (top dose mostly 36.5 µM), inactives show top-dose activity change, negative = inhibition, actives largely listed as inhibitors. 0.46% of 330,000 active. Vaccinia virus Venus reporter expression, fluorescence; calls by dose curve; tested in A549 cells; note: potency is the fitted concentration of half-maximal effect; nearly all actives have a fitted effect of over 30% in size
# TbPYK inhibitor: blocks Trypanosoma brucei pyruvate kinase | Q57TT1 | TbPYK enzyme, Kinase-Glo Plus ATP luminescence, 45 min | Potency, µM (series often up to 76.8 µM), without a hit: at the highest dose activity, negative = inhibition, usual class: inhibitors | 0.12% of 410,000 active | AID 624173; note: potency is the fitted concentration of half-maximal effect; nearly all actives have a fitted effect of over 50% in size
#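 In this concentration-response screen, enzyme-free wells defined baseline while DMSO plates tracked drift. Each reaction combined TbPYK, substrate, compound and 130 uM ADP for 45 min at room temperature. Kinase-Glo Plus luminescence gave the signal.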
# Active calls of the source: *; i = inactive; ? = inconclusive; nt = not tested or not shown; [ ] = another dose, or the depositor's remark. Unless noted, calls come from the whole dose curve; as a rule, active = well fitted curve in the direction sought with a large enough effect; inconclusive = small, poorly fitted or top-dose-only effect, or another doubt; inactive = no such curve, though single readings can be large; an effect the other way counts as inactive or inconclusive. % is set by controls: 0 for no effect and ±100 for the full control effect.
SMILES,VACV mCherry inh,LmPK inhibitor,HCMV inh,VACV Venus inh,TbPYK inhibitor
CCN(CC)S(=O)(=O)c1ccc2nc(NC(=O)c3ccccc3OC)sc2c1,-29%,nt,-9,-25%,-25%
Cc1ccc(C(=O)Nc2ccc3c(c2)CCC3)cc1,nt,?,-74*,nt,-8%
CSCCC(NC(=O)c1ccccc1Cl)C(=O)NCC(c1ccco1)N1CCCCC1 (stereo unspecified),-24%,nt,-34,-5%,6%
O=C(Cn1nc(C(F)(F)F)cc1C1CC1)NCc1ccccc1F,i,1%,-69*,1%,-8%
COc1cccc(NC(=O)CSc2nc3c([nH]c4ccccc43)c(=O)n2-c2cc(C)cc(C)c2)c1,-8%,nt,-30,-15%,-7%
COc1ccc(-n2c(C)cc(/C=N/Nc3nnc(C)n3N)c2C)cc1,11µM*,0%,-23,?,0%
COc1ccc(NC(=O)c2sc3nc4c(cc3c2N)N2CCC4CC2)cc1OC,-16%,nt,-4,-20%,-3%
C(=N\Nc1ccc2ccccc2n1)/c1ccc2c(c1)OCCO2,nt,?,-90*,nt,-14%
COc1ccc(C(=O)Nc2ccc3c(c2)N(C2CCCC2)C(=O)c2ccccc2S3)cc1OC,-8%,nt,-70*,0%,-7%
O=C1N[C@H](Cc2ccccc2)COC(=O)[C@H](Cc2ccc(F)cc2)CC/C=C/C[C@@H]1CC(=O)N(CCO)Cc1ccccc1,28µM*,nt,54,?,-1%
O=C(Nc1cccc(-c2nc3ccccc3[nH]2)c1)c1cccc(NC(=O)c2ccco2)c1,nt,2%,-102*,nt,6%
COc1cccc(-n2c(-c3ccco3)nc3c(cnn3-c3ccc(C)cc3)c2=O)c1,-28%,nt,-76*,-15%,2%
Clc1nc(Cl)nc(NCCC2=CCCCC2)n1,i,-6%,-1,-5%,3%
COCCCNC(=O)c1cc(-c2ccc(OC)cc2)nc2n[nH]c(-c3ccc(Cl)cc3)c12,-9%,nt,-8,-5%,-2%
COC(=O)c1cccc(COC(=O)CNC(=O)c2ccco2)c1,nt,-3%,-26,nt,nt
COc1ccccc1C1c2ccc3ccccc3c2Oc2ncn(CCCO)c(=N)c21 (stereo unspecified),?,0%,nt,-26%,-17%
O=C(CCc1ccc(S(=O)(=O)NC2CCCCC2)cc1)Nc1ccccc1,i,1%,-69*,-9%,-6%
C=CCNCCOc1ccc(C(C)(C)c2ccccc2)cc1,i,-1%,?,-7%,2%
Cc1ccc(CSc2nc3ccccc3cc2C=O)cc1,nt,8%,-97*,?,0%
CCNc1nc2c(c(=O)n(C)c(=O)n2C)n1Cc1ccc(Cl)cc1,i,1%,-66*,-17%,-4%
COc1c(C)cc(C(=O)C2CCCN(C(=O)c3ccoc3)C2)cc1C (stereo unspecified),i,6%,-81*,-3%,-3%
COc1ccccc1Nc1nc(-c2ccc3c(c2)NC(=O)CO3)cs1,nt,2%,-64*,nt,0%
C=CCn1c(SCc2ccc(C(=O)NCCO)cc2)nc2sc(C)c(C)c2c1=O,-15%,1%,-25,-10%,1%
O=C(CN1CCN(c2ccccc2O)CC1)NC(=O)NC1CCCC1,-10%,0%,-19,-15%,2%
C=C(C)COc1ccc(-c2ncncc2-c2ccc(Br)cc2)c(O)c1,-13%,6%,?,-20%,-13%
SMILES,VACV mCherry inh,LmPK inhibitor,HCMV inh,VACV Venus inh,TbPYK inhibitor
Cc1cccc(NC(=O)c2nc[nH]c2C(=O)NC2CCN(C(=O)OC(C)(C)C)CC2)c1,?,nt,5,?,6%
Cc1cccc(NC(c2ccc(C)s2)c2ccc3ccc(C)nc3c2O)n1 (stereo unspecified),-13%,-3%,-95*,-10%,-14%
Fc1ccc(C[n+]2c(-c3ccccc3)cc(-c3ccccc3)cc2-c2ccccc2)cc1,i,nt,-84*,?,-5%
CCc1ccc(S(=O)(=O)/N=C2/C=C(Sc3ncn[nH]3)C(=O)c3ccccc32)cc1,?,?,nt,10µM*,?
O=C(CNC(=O)C12CC3CC(CC(C3)C1)C2)OCc1ccc(F)cc1Cl,nt,nt,-5,nt,-2%
C[N+]1(CCF)[C@@H]2CC[C@@H]1CC(OC(=O)C(O)(c1ccccc1)c1ccccc1)C2 (stereo partly specified),nt,nt,nt,nt,-5%
CC1=C(C(=O)OCCc2ccccc2)C(c2ccsc2)NC(=O)N1C (stereo unspecified),nt,1%,-67*,nt,-8%
CCc1cc(-c2n[nH]c(=S)n2Cc2ccccc2)cs1,-12%,10µM*,11,-23%,?
CC(=O)NC(c1ccccc1)c1cc(Cl)c2cccnc2c1O (stereo unspecified),?,3%,-95*,?,-7%
COc1cccc(CNC(=O)COC(=O)/C=C/c2ccc(SC)cc2)c1,nt,nt,7,nt,-12%
Cc1cccc(OCC(=O)Nc2ccc3nc(Nc4cccc(Cl)c4)cc(C)c3c2)c1,-2%,nt,-63*,-10%,3%
O=C(Nc1ccccc1F)c1ccc2sc([C@H]3C[C@H](O)[C@@H](CO)O3)nc2c1,-8%,nt,9,7%,4%
COc1ccc2[nH]c3c(N4CCc5ccccc5C4)ncnc3c2c1,?,3%,-88*,14µM*,2%
O=C1CC2(CCN(C(=O)c3cccc(Cl)c3)CC2)Oc2ccccc21,-2%,nt,-99*,-11%,-1%
O=C(COc1ccccc1-c1ccccc1)N/N=C/c1ccc2ccccc2c1,-29%,-6%,-100*,?,2%
COC(=O)c1ccc(Oc2cc(C)nc(-n3nc(C)cc3C)n2)cc1,nt,2%,-76*,nt,-5%
N=C1S/C(=C\c2ccc(-c3cccc(Cl)c3)o2)C(=O)N1c1nccs1,-1%,-2%,-78*,-9%,-7%
Cc1ccnc(NS(=O)(=O)c2ccc(NC(=O)c3ccc([N+](=O)[O-])s3)cc2)n1,nt,8%,-96*,nt,-12%
CCn1c(SCc2ccc(C(=O)O)cc2)nnc1-c1ccc(Cl)cc1,nt,-2%,-10,nt,-3%
COc1cc2c(cc1/C=C/C(=O)O)OC(C)C2 (stereo unspecified),-6%,3%,86,-2%,5%
CS(=O)(=O)N1CCCC(c2nc(-c3ccc(S(=O)(=O)NCc4ccccc4)cc3)no2)C1 (stereo unspecified),nt,3%,-95*,nt,-2%
CCOc1ccc(C(=O)Nc2ccc3c(c2)N(C(C)=O)CCC3)cc1OCC,-15%,nt,2,-7%,1%
Cc1cc(C)c(C(=O)Cn2nc(C)c([N+](=O)[O-])c2C)cc1C,i,5%,64,-14%,-21%
CCn1c(N2CCN(CC(=O)c3c[nH]c4ccccc34)CC2)nc2c1c(=O)[nH]c(=O)n2C,-21%,0%,64,-7%,0%
